Experimental data taken from the supplement of paper PMC8728848.
Only a selection was taken, and the strongest signals are over-represented in it overall.

Tests used:
Assay in all cases: glycan array binding signal (z-score within array); higher = stronger binding
Conditions in all cases: glycan notation: IUPAC condensed, linker removed
[1] = target: Fuc(a1-2)Gal(b1-3)GalNAc(b1-4)[Neu5Ac(a2-3)]Gal(b1-4)Glc
How it was run: (§1)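 The binding signal is a Z-score computed within each array and averaged over linkers. Arrays of the same protein sequence at different concentrations or buffers were also averaged together. Data originate from 3228 arrays in the Consortium for Functional Glycomics database, kept only where the protein sequence was available.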

[2] = target: Fuc(a1-2)[GalNAc(a1-3)]Gal(b1-4)[Fuc(a1-3)]GlcNAc
How it was run: as §1

[3] = target: Gal(b1-3)GlcNAc(b1-3)Gal(b1-4)GlcNAc
How it was run: as §1

[4] = target: Gal(b1-4)GlcNAc(b1-3)[Gal(b1-4)GlcNAc(b1-6)]GalNAc
How it was run: as §1

Gal3S6S(b1-4)GlcNAc6S = target: Gal3S6S(b1-4)GlcNAc6S
How it was run: as §1

Glc(a1-4)Glc = target: Glc(a1-4)Glc
How it was run: as §1

[5] = target: GlcNAc(b1-4)Gal(b1-4)GlcNAc
How it was run: as §1

[6] = target: Man(a1-2)Man(a1-2)Man(a1-3)Man
How it was run: as §1

[7] = target: Man(a1-2)Man(a1-2)Man(a1-6)[Man(a1-3)]Man
How it was run: as §1

[8] = target: Man(a1-2)Man(a1-3)[Man(a1-6)]Man(a1-6)[Man(a1-2)Man(a1-3)]Man(b1-4)GlcNAc(b1-4)GlcNAc
How it was run: as §1

[9] = target: Man(a1-3)[Man(a1-6)]Man(b1-4)GlcNAc(b1-4)GlcNAc
How it was run: as §1

[10] = target: Neu5Ac(a2-3)Gal(b1-4)[Fuc(a1-3)]GlcNAc(b1-3)Gal(b1-4)GlcNAc
How it was run: as §1

Neu5Ac(a2-8)Neu5Ac = target: Neu5Ac(a2-8)Neu5Ac
How it was run: as §1

B1: RS-IIL (Ralstonia solanacearum) (protein)
chain: AQQGVFTLPANTSFGVTAFANAANTQTIQVLVDNVVKATFTGSGTSDKLLGSQVLNSGSGAIKIQVSVNGKPSDLVSNQTILANKLNFAMVGSEDGTDNDYNDGIAVLNWPLG
glycan array binding signal (z-score) [1]: 0.021 | glycan array binding signal (z-score) [2]: 0.302 | glycan array binding signal (z-score) [3]: -0.381 | glycan array binding signal (z-score) [4]: -0.389 | glycan array binding signal (z-score) (Gal3S6S(b1-4)GlcNAc6S): -0.385 | glycan array binding signal (z-score) (Glc(a1-4)Glc): -0.266 | glycan array binding signal (z-score) [5]: -0.389 | glycan array binding signal (z-score) [6]: 4.58 | glycan array binding signal (z-score) [7]: 5.58 | glycan array binding signal (z-score) [8]: 4.71 | glycan array binding signal (z-score) [9]: 4.76 | glycan array binding signal (z-score) [10]: -0.268 | glycan array binding signal (z-score) (Neu5Ac(a2-8)Neu5Ac): -0.388
